The text below walks through data of PubChem BioAssay (Tox21).

Values joined by “and” are separate entries in the source; they are usually repeats but may differ in a detail not shown here. Identical values can stand only once. Results filed as inconclusive are left out. Where a call stands in place of a potency, no number is given. Where a structure was tested more than once in an assay, its records may differ in their call. Active and inactive are the calls of the source. Calls follow the shape of the dose curve; as a rule, active = well fitted curve in the direction sought with a large enough effect in the repeat runs; inconclusive = weak or mixed curves; inactive = no such curve, though single readings can be large; an effect the other way counts as inactive or inconclusive.
Potency is read from the fitted curve at half-maximal effect.

The nature of the first assay: qHTS assay to identify small molecule antagonists of the retinoic acid receptor (RAR) signaling pathway (AID 1159552; also: nearly all actives have a fitted effect of over 50% in size). The following applies: C3RL4 RARE luciferase reporter, retinol-stimulated, 6 h; series mostly up to 92.4 µM. The method, boiled down:
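RARE-luc C3RL4 cells; cpds + 1 uM (final) retinol, 6 hr, 37 C/5% CO2; luciferase reagent, 30 min RT, luminescence readout. Inhibitors of retinol-driven signal scored.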
(qHTS replaces the single test concentration by a dilution series.)
For `COc1ccc2nc(N)sc2c1`, the Potency result is “inactive”.

For `c1ccc2c(c1)ccc1ncccc12`, the Potency entry was “inactive”. Same read-out and setting: the result for `Cc1ccc2c(c1)C(=O)OC2=O` reads “inactive”. Regarding `c1ccc2cc3ccccc3cc2c1`, the Potency result was “inactive”.

Consider `O=Cc1ccccc1C=O`, for which the Potency was 30.6 µM (active) and inactive. On the same count and under the same terms, the result for `C=CCOC(=O)C(=C)C` reads “inactive”; that for `C=C1C[C@H]2[C@@H]3C=C(C)C4=CC(=O)CC[C@]4(C)[C@H]3CC[C@]2(C)[C@@]1(OC(C)=O)C(C)=O`, “inactive”; that for `CCCCCC1C(=O)CCC1CC(=O)OC` (stereo unspecified), “inactive”. Same read-out and setting: the result for `CC(=O)Nc1ccc2c(c1)Cc1cc(NC(C)=O)ccc1-2` reads “inactive”; that for `Nc1ccc2c(c1)C(=O)c1ccccc1C2=O`, “inactive”; that for `O=C(O)c1cc(=O)[nH]c(=O)[nH]1`, “inactive”.

`C[C@]12CC[C@@H]3c4ccc(O)cc4CC[C@H]3[C@@H]1CC[C@H]2O`: the Potency result is “inactive and 27.3 µM (active)”. On the same count and under the same terms, as for `IC(I)I`, the entry is “inactive”; as for `O=C1OC2(c3ccccc31)c1cc(I)c(O)c(I)c1Oc1c2cc(I)c(O)c1I`, 34.8 µM (active) and inactive; as for `Oc1c(Cl)ccc(Cl)c1Cl`, “inactive”. Same read-out and setting: as for `Nc1cc(Cl)c(N)c(Cl)c1`, the entry is “inactive”; as for `C=CC(C)(O)CCC=C(C)C` (stereo unspecified), “inactive”.

Turning to `C=C[C@@]1(C)CC(=O)[C@]2(O)[C@@]3(C)[C@@H](O)CCC(C)(C)[C@@H]3[C@H](O)[C@H](OC(C)=O)[C@@]2(C)O1`, the Potency entry was “inactive”. Same read-out and setting: the result for `c1ccc2c(c1)ccc1cc3c(ccc4ccccc43)cc12` reads “inactive”.

`C=C[Si](OCCOC)(OCCOC)OCCOC`: the Potency result is “inactive”. Still for that read-out and setting: the result for `C=CCNCC=C` reads “inactive”.

As for `c1ccc2c(c1)[nH]c1ccccc12`, the Potency entry was “inactive”.

Turning to `Clc1ccc(Sc2cc(Cl)c(Cl)cc2Cl)cc1`, the Potency result was “inactive”.

With `C1CN(SSN2CCOCC2)CCO1`, the Potency was 53.9 µM (active). The same measure, in the same setting: as for `CC(=O)OC(C)C`, the entry is “inactive”; as for `O=C(O)CCCCCCCCCCCC(=O)O`, “inactive”. On the same count and under the same terms, the result for `COc1ccc(-c2coc3cc(O)cc(O)c3c2=O)cc1` reads “inactive”. On the same count and under the same terms, as for `OC[C@H]1O[C@@H]2O[C@H]3[C@H](O)[C@@H](O)[C@@H](O[C@H]4[C@H](O)[C@@H](O)[C@@H](O[C@H]5[C@H](O)[C@@H](O)[C@@H](O[C@H]6[C@H](O)[C@@H](O)[C@@H](O[C@H]7[C@H](O)[C@@H](O)[C@@H](O[C@H]1[C@H](O)[C@H]2O)O[C@@H]7CO)O[C@@H]6CO)O[C@@H]5CO)O[C@@H]4CO)O[C@@H]3CO`, the entry is “inactive”; as for `Nc1ccc(N)c(Cl)c1`, “inactive”. `Nc1ccc2c(O)cc(S(=O)(=O)O)cc2c1`: the Potency result is “inactive”.

A short description of the next assay: qHTS assay to identify small molecule agonists of the retinoic acid receptor (RAR) signaling pathway (AID 1159553). The following applies: C3RL4 RARE luciferase reporter, agonist, 6 h; activation: at 73.3 µM (top of the series) unless noted. The method, boiled down:
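Compounds dissolved in DMSO were pinned onto C3RL4 cells seeded the previous day, and plates were held 6 hr at 37 C. RARE-driven luciferase output was then read by luminescence.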
As for `COc1ccc2nc(N)sc2c1`, the Potency was 19.3 µM (active). For `Cc1ccc2c(c1)C(=O)OC2=O`, the Potency entry is “inactive”.

Regarding `O=Cc1ccccc1C=O`, the Potency entry is “inactive”.

As for `CNC[C@H](O)c1ccc(O)c(O)c1`, the Potency result was “inactive”. On the same count and under the same terms, as for `C=CCOC(=O)C(=C)C`, the entry is “inactive”. Still for that read-out and setting: the result for `C=C1C[C@H]2[C@@H]3C=C(C)C4=CC(=O)CC[C@]4(C)[C@H]3CC[C@]2(C)[C@@]1(OC(C)=O)C(C)=O` reads “inactive”; that for `CCCCCC1C(=O)CCC1CC(=O)OC` (stereo unspecified), “inactive”; that for `CC(=O)O[C@]1(C(C)=O)CC[C@H]2[C@@H]3C=C(Cl)C4=CC(=O)CC[C@]4(C)[C@H]3CC[C@@]21C`, “inactive”.

On to `CC(=O)Nc1ccc2c(c1)Cc1cc(NC(C)=O)ccc1-2`, for which the Potency is 30.6 µM (active).

On to `Nc1ccc2c(c1)C(=O)c1ccccc1C2=O`, for which the Potency was 338 nM (active) and 273 nM (active). The same measure, in the same setting: the result for `O=C(O)c1cc(=O)[nH]c(=O)[nH]1` reads “inactive”; that for `C[C@]12CC[C@@H]3c4ccc(O)cc4CC[C@H]3[C@@H]1CC[C@H]2O`, “inactive”. The same measure, in the same setting: the result for `IC(I)I` reads “inactive”.

With `O=C1OC2(c3ccccc31)c1cc(I)c(O)c(I)c1Oc1c2cc(I)c(O)c1I`, the Potency result was “inactive”.

For `Oc1c(Cl)ccc(Cl)c1Cl`, the Potency result was “inactive”. For the compound `Nc1cc(Cl)c(N)c(Cl)c1`, the Potency result was “inactive”. The same measure, in the same setting: as for `OC[C@@H](O)[C@@H](O[C@@H]1O[C@H](CO)[C@H](O)[C@H](O)[C@H]1O)[C@H](O)[C@@H](O)CO`, the entry is “inactive”. The same measure, in the same setting: the result for `C[C@]12CC[C@@H]3c4ccc(O)cc4CC[C@H]3[C@@H]1CC[C@@H]2O` reads “inactive”. The same measure, in the same setting: the result for `C=CC(C)(O)CCC=C(C)C` (stereo unspecified) reads “inactive”; that for `C=C[C@@]1(C)CC(=O)[C@]2(O)[C@@]3(C)[C@@H](O)CCC(C)(C)[C@@H]3[C@H](O)[C@H](OC(C)=O)[C@@]2(C)O1`, “inactive”; that for `c1ccc2c(c1)ccc1cc3c(ccc4ccccc43)cc12`, 152 nM (active) and 215 nM (active). In the case of `C=C[Si](OCCOC)(OCCOC)OCCOC`, the Potency entry was “inactive”. Regarding `C=CCNCC=C`, the Potency entry is “inactive”. Same read-out and setting: as for `c1ccc2c(c1)[nH]c1ccccc12`, the entry is “inactive”; as for `Clc1ccc(Sc2cc(Cl)c(Cl)cc2Cl)cc1`, “inactive”; as for `C1CN(SSN2CCOCC2)CCO1`, “inactive”. Same read-out and setting: the result for `CC(=O)OC(C)C` reads “inactive”; that for `[O-]/[N+](=N\O)c1ccccc1`, 48.6 µM (active). The same measure, in the same setting: the result for `COc1ccc(-c2coc3cc(O)cc(O)c3c2=O)cc1` reads 0.686 µM (active); that for `CC(C)[N+](C)(CCOC(=O)C1c2ccccc2Oc2ccccc21)C(C)C`, “inactive”. With `Nc1ccc(N)c(Cl)c1`, the Potency entry was “inactive”.
